Sampled rows, rich in hits. Any-hit rate of the full collection: about 11%.
IMPase Li inh = IMPase inhibition in cells with lithium potentiation; CHO-M1 cells, IP1 TR-FRET (IP-One), carbachol + lithium; Potency, µM (highest dose often 59.4 µM), without a hit: at the highest dose activity, negative = IMPase inhibition, hits mostly inhibitors; 210,000 tested, 0.35% active;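 also: IP1 builds up when IMPase is blocked and the TR-FRET signal falls; potency is read from the fitted curve at half-maximal effect; plate controls were basal vehicle for no effect and high inhibitor control for full effect; nearly all actives have a fitted effect of over 50% in size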
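Test compounds were applied to CHO-M1 cells previously cultured for 16–30 h at 2000 per well. A small lithium amount accompanied them; after 30 min at 37C, IP1 was quantified by TR-FRET.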
PNC assembly inh = blocks assembly of the perinucleolar compartment | PC3M PTB-GFP, PNC prevalence imaging, 16 h; active compounds read low | activity change (PNC), negative = inhibition, % at 10 µM | 140,000 tested, 3.1% active;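 active = readout at or below -70, meaning at least 70% loss of cells showing the perinucleolar compartment, a nuclear body marking cancer cells; inconclusive = readout between -30 and a set limit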;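 also: plate controls were DMSO wells for no effect and camptothecin positive control wells for full effect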
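Read-out is percentage of cells bearing a perinucleolar compartment, from automated 20x imaging of fixed, Hoechst-stained PC3M PTB-GFP cells. Cells were seeded 4 h, then exposed 16 h to compound (23 nl of library stock) in duplicate plates.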
IMPase inh = IMPase inhibition in cells; P97697; 120,000 tested, under 10 active; AID 901; CHO-M1 cells, IP1 accumulation, HTRF TR-FRET ratio; inhibition (IP1 accumulation), % at 46.1 µM; active = well fitted curve in the direction sought with a large enough effect in the signal ratio, not every such curve was filed as active; inconclusive = small, poorly fitted or top-dose-only effect, or a change in a side signal; inactive = no such curve, though single readings can be large or run the other way; the % refers to the signal ratio;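 also: cells stimulated with carbachol in lithium chloride buffer; plate controls were DMSO basal wells for no effect and reference inhibitor wells for full effect; higher means more IMPase inhibition seen as more IP1 and lower FRET ratio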
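Seeded CHO-M1 cells were dosed with compound at up to 46 uM, stimulated with carbachol for 30 min, then lysed in IP-One detection reagents. Higher IP1 lowers the TR-FRET signal.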
ALDH1A1 inh = blocks purified human ALDH1A1 activity. P00352. Purified ALDH1A1, NADH fluorescence, propionaldehyde substrate. Potency, µM (titrated, usually from 75.3 µM), for the others: top-dose activity, negative = inhibition, hits mostly inhibitors. 220,000 tested, 7.3% active; active = well fitted inhibition curve with a large enough effect, not every such curve was filed as active; inconclusive = small, poorly fitted or top-dose-only effect, or another doubt; inactive = no such curve, though single readings can be large or run the other way;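 also: potency is read from the fitted curve at half-maximal effect; plate controls were no enzyme wells and a reference inhibitor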
HPGD inh = inhibitors of human 15-hydroxyprostaglandin dehydrogenase (HPGD); P15428; purified HPGD, NADH fluorescence kinetic, PGE2 substrate; Potency, µM, inactives show at the top dose activity change, negative = inhibition, usual class: inhibitors; 150,000 tested, 4.3% active; AID 894; active = well fitted inhibition curve with a large enough effect, not every such curve was filed as active; inconclusive = small, poorly fitted or top-dose-only effect, or another doubt; inactive = no such curve, though single readings can be large or run the other way; also: potency is read from the fitted curve at half-maximal effect
Target sequence (P15428 whole entry, looked up): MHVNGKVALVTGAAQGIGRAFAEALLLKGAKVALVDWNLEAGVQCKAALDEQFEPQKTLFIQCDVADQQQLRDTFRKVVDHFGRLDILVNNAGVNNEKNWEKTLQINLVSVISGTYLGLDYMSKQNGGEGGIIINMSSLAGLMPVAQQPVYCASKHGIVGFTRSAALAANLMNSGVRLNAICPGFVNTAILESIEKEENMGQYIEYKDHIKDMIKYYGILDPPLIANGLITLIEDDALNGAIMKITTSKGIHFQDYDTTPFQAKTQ
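20 nM HPGD preincubated 15 min at room temperature with compound in 50 mM Tris-HCl pH 8, 0.01% Tween 20. Started with 1 mM NAD+ and 30 uM prostaglandin E2; NADH fluorescence (360/450 nm) read 5 times over 30-s intervals, last minus first.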
NPSR antag = antagonists of human neuropeptide S receptor cAMP signaling. Q6W5P4. CHO-NPSR cells, cAMP TR-FRET, antagonist mode. Potency, µM (top dose mostly 38.3 µM), inactives show top-dose activity change, negative = inhibition, usual class: inhibitors. 220,000 tested, 1% active. AID 1461; also: potency is read from the fitted curve at half-maximal effect; nearly all actives have a fitted effect of over 50% in size
Target sequence (Q6W5P4 whole entry, looked up): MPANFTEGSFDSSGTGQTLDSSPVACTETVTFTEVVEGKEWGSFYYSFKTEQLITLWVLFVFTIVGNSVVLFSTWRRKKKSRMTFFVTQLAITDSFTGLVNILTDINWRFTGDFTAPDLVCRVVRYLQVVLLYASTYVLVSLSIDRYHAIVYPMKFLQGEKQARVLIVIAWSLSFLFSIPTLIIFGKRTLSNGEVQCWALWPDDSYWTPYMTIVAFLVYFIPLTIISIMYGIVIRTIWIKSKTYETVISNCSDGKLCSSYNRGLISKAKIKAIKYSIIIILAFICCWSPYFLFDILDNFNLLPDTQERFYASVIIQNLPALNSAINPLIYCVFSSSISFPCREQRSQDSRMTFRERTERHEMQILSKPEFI
An asterisk follows results filed as active; [ ] = dose if it differs, or a comment. Unless noted, calls follow the shape of the dose curve; as a rule, active = well fitted curve in the direction sought with a large enough effect; inconclusive = small, poorly fitted or top-dose-only effect, or another doubt; inactive = no such curve, though single readings can be large; an effect the other way counts as inactive or inconclusive. Unless noted, % is scaled to controls: 0 for no effect and ±100 for the full control effect.

How did Cn1cc(-c2nc3cnc(N4CCOCC4)nc3n(C3CC3)c2=O)c2ccccc21 do in these assays?
IMPase Li inh: -3.9%; ALDH1A1 inh: inconclusive

Results for CCN=c1sc(C(=O)NCCc2ccccc2)cc(=O)n1CC ?
IMPase Li inh: 5.8%[38.3 µM]; PNC assembly inh: 21.8; IMPase inh: -12.3; ALDH1A1 inh: 6.31µM*; HPGD inh: -11.6%; NPSR antag: 6.2%[46.1 µM]

Results for O=C(CCN1CCOCC1)N1CCc2c([nH]c3ccccc23)C1c1cccc(Cl)c1 (configuration not stated) ?
IMPase Li inh: 15.3%; ALDH1A1 inh: 13.8%; NPSR antag: 16.8%

What do the screens show for `O=C(N/N=C/c1ccco1)c1cc(-c2ccccc2)n[nH]1`?
IMPase Li inh: 2.8%; PNC assembly inh: -8.7; IMPase inh: 10.6; ALDH1A1 inh: -7.5%; HPGD inh: -16.1%; NPSR antag: -18.4%

What do the screens show for `Cc1ccc2c(c1)Sc1ccccc1CC2=O`?
IMPase Li inh: 5.0%[38.3 µM]; PNC assembly inh: 34.9; IMPase inh: 4.0; ALDH1A1 inh: 17.8µM*; HPGD inh: 25.1µM*; NPSR antag: -10.5%[46.1 µM]

What do the screens show for `O=C(NCc1ccccc1)c1ccc2c(c1)C(=O)N(Cc1ccncc1)C2=O`?
IMPase Li inh: 2.8%[38.3 µM]; PNC assembly inh: -4.6; IMPase inh: 0.7; ALDH1A1 inh: inconclusive; HPGD inh: -8.9%; NPSR antag: -12.4%[46.1 µM]

What do the screens show for `CN1CCN(/N=C/c2ccc(Cl)c(Cl)c2)CC1`?
IMPase Li inh: -0.6%; PNC assembly inh: -22.4; IMPase inh: 5.3; ALDH1A1 inh: -4.2%; HPGD inh: -13.5%; NPSR antag: -3.0%

What do the screens show for `CC(C)c1[nH]nc2c1C(c1cccc(OC(=O)N3CCOCC3)c1)C(C#N)=C(N)O2` (configuration not stated)?
IMPase Li inh: -1.9%[38.3 µM]; PNC assembly inh: -8.4; IMPase inh: 16.3; ALDH1A1 inh: 22.4µM*; HPGD inh: -14.4%; NPSR antag: -6.1%[46.1 µM]

Results for CCc1ccc(N2C(=O)c3sc4nnc(C)c(=O)n4c3C2=O)cc1 ?
IMPase Li inh: -24.9%[38.3 µM]; PNC assembly inh: -6.4; IMPase inh: 3.0; ALDH1A1 inh: 5.01µM*; HPGD inh: -19.6%; NPSR antag: -26.7%[46.1 µM]

How did O=C(CSc1ccc2c(c1)OCCO2)Nc1ccc2c(c1)OCO2 do in these assays?
IMPase Li inh: 21.4%[38.3 µM]; PNC assembly inh: -9.9; IMPase inh: 4.4; ALDH1A1 inh: inconclusive; HPGD inh: -13.4%; NPSR antag: -7.4%[46.1 µM]

What do the screens show for `CCOC(=O)c1cnc(-n2[nH]c(C)c(Cc3ccccc3)c2=O)[nH]c1=O`?
IMPase Li inh: 16.5%; ALDH1A1 inh: 5.5%; NPSR antag: -0.5%

Results for CSc1nsc(SC)c1C(=O)NCCNS(=O)(=O)c1ccc(C)cc1 ?
IMPase Li inh: 16.0%[38.3 µM]; PNC assembly inh: inconclusive; IMPase inh: 3.0; ALDH1A1 inh: 25.1µM*; HPGD inh: 20µM*; NPSR antag: 2.2%[46.1 µM]

How did CN1C=CC=C/C1=C1\SC(=S)N(C2CCCCC2)C1=O do in these assays?
IMPase Li inh: 13.5%[38.3 µM]; PNC assembly inh: -7.9; IMPase inh: 19.2; ALDH1A1 inh: 14.1µM*; HPGD inh: -13.8%; NPSR antag: 1.1%[46.1 µM]

How did CC1CCCCN1S(=O)(=O)c1ccc(N(C(=O)c2cnccn2)C(C(=O)NC2CCCCC2)c2cccs2)cc1 (configuration not stated) do in these assays?
IMPase Li inh: 11.4%; PNC assembly inh: -25.5; IMPase inh: -7.2; ALDH1A1 inh: 8.91µM*; HPGD inh: -8.2%; NPSR antag: -11.0%

What do the screens show for `Cn1cnnc1SC1CCCCC1NS(=O)(=O)c1ccc(Cl)cc1` (configuration not stated)?
IMPase Li inh: 0.5%; PNC assembly inh: 120.6; IMPase inh: 1.9; ALDH1A1 inh: 12.6µM*; HPGD inh: -3.3%; NPSR antag: 25.8%[46.1 µM]

Results for Cc1ccccc1CSCCC(=O)NCCc1ccccc1 ?
IMPase Li inh: -10.7%; ALDH1A1 inh: -11.5%; NPSR antag: -10.7%

What do the screens show for `Cc1ccc(Oc2ccc(NC(=O)CSc3n[nH]c(N)n3)cc2)cc1`?
IMPase Li inh: -5.4%; PNC assembly inh: 12.2; ALDH1A1 inh: inconclusive; HPGD inh: -24.2%; NPSR antag: 4.0%

Results for Cc1ccc(NC(=O)CCNS(=O)(=O)c2cccc3nonc23)cc1 ?
IMPase Li inh: 17.8%[38.3 µM]; PNC assembly inh: 24.2; IMPase inh: 14.7; ALDH1A1 inh: inconclusive; HPGD inh: -1.4%; NPSR antag: -11.5%[46.1 µM]

What do the screens show for `Cn1c(N)c(C(=O)NCc2ccccc2)sc1=S`?
IMPase Li inh: 13.7%[38.3 µM]; PNC assembly inh: -6.0; IMPase inh: 6.4; ALDH1A1 inh: 20µM*; HPGD inh: inconclusive; NPSR antag: -6.6%[46.1 µM]

How did Cc1ccccc1C(=O)c1c[nH]c(C(=O)NCC2CCCO2)c1 (configuration not stated) do in these assays?
IMPase Li inh: -1.7%[38.3 µM]; PNC assembly inh: 25.2; IMPase inh: -4.5; ALDH1A1 inh: inconclusive; HPGD inh: 6.31µM*; NPSR antag: 6.2%[46.1 µM]

How did Fc1ccc(-c2c[nH]c(=S)n2Cc2ccccc2)cc1 do in these assays?
IMPase Li inh: 12.0%; ALDH1A1 inh: 0.355µM*; NPSR antag: -48.0%

Results for Cc1cc(=O)oc2cc(OCC(=O)Nc3cccc(S(=O)(=O)N(C)C)c3)ccc12 ?
IMPase Li inh: inconclusive; PNC assembly inh: 3.7; ALDH1A1 inh: 3.9%; HPGD inh: -6.0%; NPSR antag: inconclusive

Results for CCN(C(=O)COC(=O)/C=C/c1cccc([N+](=O)[O-])c1)c1ccccc1 ?
IMPase Li inh: 15.7%; ALDH1A1 inh: 14.1µM*; NPSR antag: -7.6%

What do the screens show for `CCn1c(CNC(C)=O)nnc1SCC(=O)c1ccc(Br)cc1`?
IMPase Li inh: 11.6%[38.3 µM]; PNC assembly inh: 7.5; IMPase inh: 1.4; ALDH1A1 inh: 15µM*; HPGD inh: inconclusive; NPSR antag: -4.6%[46.1 µM]

What do the screens show for `CCn1c(CSCc2ccc(C)cc2)nnc1SCC(=O)N1CCN(c2ccccc2)CC1`?
IMPase Li inh: 40.1%[38.3 µM]; PNC assembly inh: 22.2; IMPase inh: 5.0; ALDH1A1 inh: inconclusive; HPGD inh: -6.5%; NPSR antag: -19.4%[46.1 µM]

Results for O=C(COC(=O)CCSc1ccc(Cl)cc1)NCc1ccccc1 ?
IMPase Li inh: 5.3%; PNC assembly inh: inconclusive; ALDH1A1 inh: 1.9%; HPGD inh: -5.7%; NPSR antag: 6.9%

Results for O=C(NCCc1ccccc1)C1c2ccccc2C(=O)N1Cc1cccs1 (configuration not stated) ?
IMPase Li inh: 2.1%; ALDH1A1 inh: 12.6µM*; NPSR antag: -32.0%

What do the screens show for `Cc1ccc2c(c1)c1c(n2CC(O)CN2CCC(C)CC2)CCCC1` (configuration not stated)?
NPSR antag: -10.6%

Results for COc1ccc(CC(=O)NCCC2=CCCCC2)cc1 ?
IMPase Li inh: 8.4%; ALDH1A1 inh: 23.8µM*; NPSR antag: 1.3%

How did Cc1cc(C)c2c(CC(=O)O)coc2c1 do in these assays?
IMPase Li inh: -13.3%[38.3 µM]; PNC assembly inh: -9.4; IMPase inh: -3.5; ALDH1A1 inh: -4.2%; HPGD inh: 20µM*; NPSR antag: -0.2%[46.1 µM]
